Where “and” joins values, the source holds several entries; their conditions need not be identical. Equal entries are not always repeated. The whole screen tested about 5,500 compounds, of which about 2,000 (36%) were called active. Not shown: some 18% with an inconclusive outcome. No stated cut-off is given here; in the data, active means normalized growth mostly below about 0.91 (no sharp cut-off); inconclusive means no clear call, values can overlap the other calls; inactive means mostly above about 0.92. Some of the results follow.
Assay: chemical genetic growth profiling, strain panel (AID 1159580);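 further: tested at 20 µM; growth read once vehicle control cultures reached saturation at 30 °C; 1 = growth at the plate median or of vehicle wells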
Settings: S. cerevisiae deletion strains, growth OD

Measured: normalized growth

COc1ccc2c(c1)OCC(Cc1ccc(OC)c(O)c1)C2=O (configuration not stated)
inactive: locus YAL013W, strain DEP1, stronger effect = lower value 0.955 | locus YAL021C, strain ccr4, stronger effect = lower value 0.993 | locus YAL026C, strain drs2, stronger effect = lower value 0.965 | locus YAL030W, strain snc1, stronger effect = lower value 0.953 | locus YBL061C, strain skt5, stronger effect = lower value 0.961 | locus YBR021W, strain FUR4, stronger effect = lower value 0.873 | locus YBR023C, strain chs3, stronger effect = lower value 0.929 | locus YBR171W, strain sec66, stronger effect = lower value 0.937 | locus YBR229C, strain ROT2, stronger effect = lower value 0.98 | locus YBR231C, strain swc5, stronger effect = lower value 0.968 | locus YBR279W, strain paf1, stronger effect = lower value 0.979 | locus YCL011C, strain gbp2, stronger effect = lower value 0.922 | locus YCL016C, strain dcc1, stronger effect = lower value 0.939 | locus YCL029C, strain bik1, stronger effect = lower value 0.952 | locus YCL061C, strain MRC1, stronger effect = lower value 0.933 | locus YCL069W, strain vba3, stronger effect = lower value 0.956 | locus YCR088W, strain abp1, stronger effect = lower value 0.963 | locus YDL005C, strain med2, stronger effect = lower value 0.959 | locus YDL035C, strain GPR1, stronger effect = lower value 0.972 | locus YDL040C, strain nat1, stronger effect = lower value 0.967 | locus YDL074C, strain BRE1, stronger effect = lower value 0.937 | locus YDL101C, strain DUN1, stronger effect = lower value 0.942 | locus YDL185W, strain tfp1, stronger effect = lower value 0.961 | locus YDL192W, strain arf1, stronger effect = lower value 0.958 | locus YDR001C, strain nth1, stronger effect = lower value 0.959 | locus YDR069C, strain doa4, stronger effect = lower value 1.01 | locus YDR101C, strain arx1, stronger effect = lower value 0.972 | locus YDR137W, strain rgp1, stronger effect = lower value 0.974 | locus YDR159W, strain sac3, stronger effect = lower value 0.867 | locus YDR162C, strain NBP2, stronger effect = lower value 0.982 | locus YDR297W, strain sur2, stronger effect = lower value 0.963 | locus YDR318W, strain mcm21, stronger effect = lower value 0.93 | locus YDR334W, strain swr1, stronger effect = lower value 0.977 | locus YDR335W, strain msn5, stronger effect = lower value 0.973 | locus YDR388W, stronger effect = lower value 0.967 | locus YEL003W, strain gim4, stronger effect = lower value 0.933 | locus YEL037C, strain rad23, stronger effect = lower value 0.964 | locus YEL061C, strain CIN8 (second series), stronger effect = lower value 0.968 | locus YEL061C, strain CIN8, stronger effect = lower value 0.978 | locus YER015W, strain faa2, stronger effect = lower value 0.961 | locus YER016W, strain bim1, stronger effect = lower value 0.965 | locus YER110C, stronger effect = lower value 0.931 | locus YER111C, strain swi4, stronger effect = lower value 0.962 | locus YER155C, strain BEM2, stronger effect = lower value 0.963 | locus YER167W, strain BCK2, stronger effect = lower value 0.981 | locus YFR010W, strain ubp6, stronger effect = lower value 0.989 | locus YGL086W, strain mad1, stronger effect = lower value 0.934 | locus YGL167C, strain pmr1, stronger effect = lower value 0.939 | locus YGL173C, strain kem1, stronger effect = lower value 0.924 | locus YGL227W, strain vid30, stronger effect = lower value 0.964 | locus YGL248W, strain PDE1, stronger effect = lower value 0.9 | locus YGR078C, strain PAC10, stronger effect = lower value 0.914 | locus YGR252W, strain gcn5, stronger effect = lower value 0.78 | locus YHR013C, strain ard1, stronger effect = lower value 0.956 | locus YHR027C, strain rpn1, stronger effect = lower value 0.944 | locus YHR030C, strain SLT2, stronger effect = lower value 0.978 | locus YHR079C, strain IRE1 (second series), stronger effect = lower value 0.964 | locus YHR079C, strain IRE1, stronger effect = lower value 0.983 | locus YHR094C, strain hxt1, stronger effect = lower value 0.969 | locus YHR129C, strain ARP1, stronger effect = lower value 0.966 | locus YHR200W, strain rpn10, stronger effect = lower value 0.975 | locus YIL066C, strain RNR3, stronger effect = lower value 0.975 | locus YIL073C, strain SPO22, stronger effect = lower value 0.881 | locus YIL125W, strain kgd1, stronger effect = lower value 0.969 | locus YIR030C, strain dcg1, stronger effect = lower value 0.942 | locus YJL092W, strain hpr5, stronger effect = lower value 0.968 | locus YJL095W, strain BCK1 (second series), stronger effect = lower value 0.94 | locus YJL095W, strain BCK1, stronger effect = lower value 0.903 and 1 | locus YJL115W, strain asf1, stronger effect = lower value 0.969 | locus YJL129C, strain trk1, stronger effect = lower value 0.886 | locus YJL134W, strain LCB3, stronger effect = lower value 0.981 | locus YJL154C, strain vps35, stronger effect = lower value 0.964 | locus YJL164C, strain tpk1, stronger effect = lower value 0.933 | locus YJL168C, strain set2, stronger effect = lower value 0.958 | locus YJL187C, strain SWE1 (second series), stronger effect = lower value 0.926 | locus YJL187C, strain SWE1, stronger effect = lower value 0.983
active: locus YBR009C, strain hhf1, stronger effect = lower value 0.903 | locus YDR195W, strain ref2 1.23 [resistant] | locus YDR392W, strain spt3, stronger effect = lower value 0.449 | locus YDR502C, strain sam2, stronger effect = lower value 0.909 | locus YER155C, strain BEM2 (second series), stronger effect = lower value 0.757 | locus YGL078C, strain dbp3, stronger effect = lower value 0.92 | locus YGL240W, strain doc1, stronger effect = lower value 0.821 | locus YGL253W, strain hxk2, stronger effect = lower value 0.91 | locus YGR135W, strain pre9, stronger effect = lower value 0.868 | locus YHR142W, strain chs7, stronger effect = lower value 0.872 | locus YJL166W, strain qcr8, stronger effect = lower value 0.844

Reference: PubChem BioAssay AID1159580 (chemical genetic matrix, 2015)
